The record followed here is PMC8384837, “Expanding the binding specificity for RNA recognition by a PUF domain”.

Numbering of substitutions follows the chain as printed.

What all share (assay): yeast three-hybrid, YBZ-1, SC-Leu-His + 0.5 mM 3-AT, 4 days
Settings in all cases: tags: N-Gal4 AD-HA kept; label: inside an RPR1-promoter hybrid RNA with tandem MS2 sites; ssRNA

In one test the target is PUM1 PUF domain R5-TRY (Homo sapiens, UniProt Q14671 828-1176, C1007T;Q1011Y). Put shortly:
(§1)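 Repeat regions from input (SC-Leu) and selection (SC-Leu-His + 0.5 mM 3-AT) plates were PCR-amplified and Illumina-sequenced after four days of growth. The cells were strain YBZ-1 with a LexA–MS2 coat fusion and a HIS3 reporter, co-expressing Pumilio-1 PUF domain libraries and matching RNA elements from a centromeric plasmid. The interaction score is the log change in variant frequency from input to selection, taken in log2 with a pseudocount of 1 for absent variants.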

In a further test the target is PUM1 PUF domain R3-PFY (Homo sapiens, UniProt Q14671 828-1176, C935P;R936F;Q939Y). Put shortly:
as §1

Another test addresses T1, PUM1 PUF domain R6-AFR (Homo sapiens, UniProt Q14671 828-1176, N1043A;Y1044F;Q1047R).
T1 sequence: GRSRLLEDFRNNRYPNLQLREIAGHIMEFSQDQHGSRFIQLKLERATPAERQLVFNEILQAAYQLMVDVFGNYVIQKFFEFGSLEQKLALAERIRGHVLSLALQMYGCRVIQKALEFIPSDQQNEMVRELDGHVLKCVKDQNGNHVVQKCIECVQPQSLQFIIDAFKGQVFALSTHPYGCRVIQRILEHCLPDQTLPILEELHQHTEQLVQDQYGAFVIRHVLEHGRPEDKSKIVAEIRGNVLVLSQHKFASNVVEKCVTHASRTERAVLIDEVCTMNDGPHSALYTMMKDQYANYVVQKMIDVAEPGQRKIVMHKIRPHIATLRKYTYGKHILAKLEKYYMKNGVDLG
Put shortly:
as §1

The target of a further test is PUM1 PUF domain R4-TRG (Homo sapiens, UniProt Q14671 828-1176, N971T;H972R;Q975G). Put shortly:
as §1

The target in the next test is T2, PUM1 PUF domain R6-GYK (Homo sapiens, UniProt Q14671 828-1176, N1043G;Q1047K).
T2 sequence: T1 sequence with A216G, F217Y, R220K
Put shortly:
as §1

Another test has as its target T3, PUM1 PUF domain R6-NFL (Homo sapiens, UniProt Q14671 828-1176, Y1044F;Q1047L).
T3 sequence: T1 sequence with A216N, R220L
Put shortly: as §1

The next test addresses PUM1 PUF domain R4-DHV (Homo sapiens, UniProt Q14671 828-1176, N971D;Q975V). Put shortly:
as §1

A further test addresses PUM1 PUF domain R7-KWN (Homo sapiens, UniProt Q14671 828-1176, S1079K;N1080W;E1083N). Put shortly:
as §1

The target in a further test is PUM1 PUF domain R5-NAI (Homo sapiens, UniProt Q14671 828-1176, C1007N;R1008A;Q1011I). Put shortly: as §1
The next test has as its target PUM1 PUF domain R1-KTY (Homo sapiens, UniProt Q14671 828-1176, S863K;R864T;Q867Y). Put shortly: as §1

For “GGCUAGAACUAGUGGAUCCCCCGGCGCCCGGCGGCUCGAGCCCGGGUAAGUGUAAAUAGUCUGCAUGCCGCCGGGCGCCAUGCCUGCAGGUCGACUCUAGAAAACAUG”, the binding signal is 4.49 log2 enrichment (interaction score) with PUM1 PUF domain R5-TRY; 4.24 log2 enrichment (interaction score) in the test with PUM1 PUF domain R3-PFY; 4.43 log2 enrichment (interaction score) with PUM1 PUF domain R6-AFR; 5.35 log2 enrichment (interaction score) with PUM1 PUF domain R4-TRG; 2.87 log2 enrichment (interaction score) in the test with PUM1 PUF domain R6-GYK; 5.25 log2 enrichment (interaction score) with PUM1 PUF domain R6-NFL.
Consider “GGCUAGAACUAGUGGAUCCCCCGGCGCCCGGCGGCUCGAGCCCGGGUAAGUGUACAUAGUCUGCAUGCCGCCGGGCGCCAUGCCUGCAGGUCGACUCUAGAAAACAUG”, for which the binding signal in the test with PUM1 PUF domain R4-DHV is 5.75 log2 enrichment (interaction score).
In the case of “GGCUAGAACUAGUGGAUCCCCCGGCGCCCGGCGGCUCGAGCCCGGGUAAGUGUAUAUAGUCUGCAUGCCGCCGGGCGCCAUGCCUGCAGGUCGACUCUAGAAAACAUG”, the binding signal in the test with PUM1 PUF domain R4-DHV was 6.27 log2 enrichment (interaction score).
With “GGCUAGAACUAGUGGAUCCCCCGGCGCCCGGCGGCUCGAGCCCGGGUAAGUGCAAAUAGUCUGCAUGCCGCCGGGCGCCAUGCCUGCAGGUCGACUCUAGAAAACAUG”, the binding signal with PUM1 PUF domain R6-AFR was 4.86 log2 enrichment (interaction score).
For “GGCUAGAACUAGUGGAUCCCCCGGCGCCCGGCGGCUCGAGCCCGGGUAAGUCUAAAUAGUCUGCAUGCCGCCGGGCGCCAUGCCUGCAGGUCGACUCUAGAAAACAUG”, the binding signal with PUM1 PUF domain R7-KWN was 5.98 log2 enrichment (interaction score).
On to “GGCUAGAACUAGUGGAUCCCCCGGCGCCCGGCGGCUCGAGCCCGGGUAAGUGUUAAUAGUCUGCAUGCCGCCGGGCGCCAUGCCUGCAGGUCGACUCUAGAAAACAUG”, for which, in the test with PUM1 PUF domain R5-NAI, the binding signal is 3.43 log2 enrichment (interaction score).
Turning to “GGCUAGAACUAGUGGAUCCCCCGGCGCCCGGCGGCUCGAGCCCGGGUAAGUGUAAAUUGUCUGCAUGCCGCCGGGCGCCAUGCCUGCAGGUCGACUCUAGAAAACAUG”, the binding signal in the test with PUM1 PUF domain R1-KTY was 3.93 log2 enrichment (interaction score).
